Where “and” joins values, the source holds several entries; their conditions need not be identical. Identical values can stand only once. The panel holds about 83,000 compounds, 20% with a hit somewhere; the sample as a whole holds those more often.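 96-well plates, one dose, 48 hours. Percent growth reported; active if below 10.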 Calls of active or inactive are those of the source.
Legend:
Experiment in all cases: NCI-60 one-dose screen, 48 h (100 = growth as untreated, 0 = no growth, -100 = all killed)
Conditions in all cases: 10 µM unless noted
T-47D breast = test system: T-47D breast
BT-549 breast = test system: BT-549 breast
MDA-MB-435 melanoma = test system: MDA-MB-435 melanoma
SW-620 colon = test system: SW-620 colon
MCF7 breast = test system: MCF7 breast
HCT-116 colon = test system: HCT-116 colon
HCC-2998 colon = test system: HCC-2998 colon
KM12 colon = test system: KM12 colon

SMILES	growth (T-47D breast)	growth (BT-549 breast)	growth (MDA-MB-435 melanoma)	growth (SW-620 colon)	growth (MCF7 breast)	growth (HCT-116 colon)	growth (HCC-2998 colon)	growth (KM12 colon)
O=C(Nc1cccc(Cl)c1)c1cc2ccccc2cc1O	15.5% (inactive) and 2.04% (active)	6.65% (active) and 0.941% (active)	28.8% (inactive) and 13.9% (inactive)	13.1% (inactive) and 13.9% (inactive)	35.5% (inactive) and 16.9% (inactive)	18.9% (inactive) and 6.81% (active)	27.4% (inactive)	15.4% (inactive) and 11.8% (inactive)
CC(=O)c1ccc2c(c1)N(CCCN1CCN(CCO)CC1)c1ccccc1S2	160% (inactive) and 37.8% (inactive)	88.1% (inactive) and 44.6% (inactive)	84.1% (inactive) and -67% (active)	95% (inactive) and -52.1% (active)	79.2% (inactive) and -31.2% (active)	83.9% (inactive) and -11.8% (active)	102% (inactive) and -55.5% (active)	105% (inactive) and 2.29% (active)
O=C(Oc1cccc(OC(=O)c2ccccc2)c1)c1ccccc1	102% (inactive)	112% (inactive) and 90.8% (inactive)	113% (inactive) and 99.8% (inactive)	85.8% (inactive) and 103% (inactive)	78.7% (inactive) and 107% (inactive)	89.2% (inactive) and 93.9% (inactive)	96.3% (inactive) and 102% (inactive)	87.9% (inactive)
N#CC(C#N)=C/C=C/c1cccc([N+](=O)[O-])c1	39.1% (inactive) and 17% (inactive)	57.1% (inactive)	6.2% (active) and -53.1% (active)	2.75% (active) and -71.6% (active)	32.4% (inactive) and 18% (inactive)	-64.6% (active) and -91.7% (active)	-79.1% (active) and -79.8% (active)	8.85% (active) and -76.4% (active)
Nc1nc2ncc(CNc3ccc(C(=O)N[C@@H](CCc4nn[nH]n4)C(=O)O)cc3)nc2c(=O)[nH]1	103% (inactive) and 95.9% (inactive)	88.7% (inactive) and 107% (inactive)	101% (inactive) and 110% (inactive)	98.5% (inactive) and 104% (inactive)	94.2% (inactive) and 93.7% (inactive)	94.1% (inactive) and 98.9% (inactive)	99.2% (inactive) and 104% (inactive)	94.5% (inactive) and 103% (inactive)
O=[N+]([O-])c1ccccc1N(S(=O)(=O)c1ccccc1)S(=O)(=O)c1ccccc1	105% (inactive) and 92.7% (inactive)	106% (inactive)	100% (inactive) and 98.1% (inactive)	102% (inactive) and 97.3% (inactive)	127% (inactive)	110% (inactive) and 91.4% (inactive)	101% (inactive) and 106% (inactive)	96.1% (inactive) and 92% (inactive)
COC(=O)[C@H]1CCCN1C(=O)C1CCCN1C(=O)[C@@H](Cc1ccccc1)NC(=S)Nc1cc(C(F)(F)F)cc(C(F)(F)F)c1 (stereo partly specified)	105% (inactive) and 69.1% (inactive)	112% (inactive) and 96.8% (inactive)	100% (inactive) and 89.7% (inactive)	104% (inactive) and 89% (inactive)	99.2% (inactive) and 86.3% (inactive)	112% (inactive) and 65.5% (inactive)	108% (inactive) and 112% (inactive)	111% (inactive) and 96.5% (inactive)
CCN(CC)CCCC(C)Nc1cnc(C(=O)Nc2cc(F)cc3cccnc23)cn1 (stereo unspecified)	14.3% (inactive) and -49.5% (active)	77.4% (inactive) and -40.1% (active)	25.5% (inactive) and 3.24% (active)	24.3% (inactive) and -78.8% (active)	2.31% (active) and -37.5% (active)	9.52% (active) and -66.7% (active)	66.7% (inactive) and 14.1% (inactive)	75.3% (inactive) and -92.3% (active)
COc1ccccc1/C=N\N=C(N/N=C/c1ccccc1OC)N/N=C/c1ccccc1OC	61.9% (inactive) and 27% (inactive)	80.8% (inactive) and 39.1% (inactive)	61.9% (inactive) and 30.2% (inactive)	60.8% (inactive) and 20.1% (inactive)	23.8% (inactive) and 6.76% (active)	39.5% (inactive) and 14% (inactive)	33.7% (inactive) and 26.8% (inactive)	43.1% (inactive) and 15.6% (inactive)
Cn1cc(-c2cc3c(Nc4ccc(CC(=O)Nc5cc(C(C)(C)C)on5)cc4)ncnc3[nH]2)cn1	-1.6% (active) and -13.9% (active)	-15% (active) and -15.8% (active)	-42.3% (active) and -0.328% (active)	-7.24% (active) and 1.5% (active)	4.99% (active) and 7.91% (active)	0.379% (active) and 1.42% (active)	-10.8% (active) and -2.61% (active)	-20.7% (active) and 3.37% (active)
CN1CCN(C2CCN(C(=O)Nc3cc(Oc4ccc(NC(=O)C5(C(=O)Nc6ccc(F)cc6)CC5)c(F)c4)ccn3)CC2)CC1	-66.4% (active) and 83.7% (inactive)	-68.7% (active) and 98.5% (inactive)	-93% (active) and 85.8% (inactive)	-14.2% (active) and 122% (inactive)	-42.1% (active) and 76% (inactive)	-58.6% (active) and 69.1% (inactive)	-66.8% (active) and 136% (inactive)	-46% (active) and 30.4% (inactive)
CCc1c(CC(=O)O)c2cc(C)ccc2n1Cc1ccc(Cl)cc1	86.3% (inactive) and -2.2% (active)	94% (inactive) and 183% (inactive)	114% (inactive) and 97.4% (inactive)	102% (inactive)	98.1% (inactive) and 95.4% (inactive)	97.1% (inactive) and 110% (inactive)	125% (inactive) and 98.4% (inactive)	96% (inactive) and 95.3% (inactive)
CN1CCN(CCC=C2c3ccccc3Sc3ccc(S(=O)(=O)N(C)C)cc32)CC1	77.4% (inactive)	67.9% (inactive) and 70% (inactive)	12.8% (inactive) and 6.78% (active)	76.9% (inactive) and 74.2% (inactive)	41.2% (inactive) and 71.9% (inactive)	39.5% (inactive) and 45.1% (inactive)	13.9% (inactive) and 14.4% (inactive)	68.7% (inactive) and 73.4% (inactive)
O=[N+]([O-])c1ccccc1/C=N\Nc1ccccc1	48.2% (inactive) and 57.9% (inactive)	91.1% (inactive) and 97.8% (inactive)	88.8% (inactive) and 83.6% (inactive)	95% (inactive) and 93.3% (inactive)	66.3% (inactive) and 69.4% (inactive)	79.2% (inactive) and 84.5% (inactive)	88.6% (inactive) and 91.5% (inactive)	40.6% (inactive) and 36.1% (inactive)
NC(=S)NN=C1CCC(C2CCCCC2)CC1 (stereo unspecified)	44.1% (inactive) and 40% (inactive)	102% (inactive) and 92.5% (inactive)	79.1% (inactive) and 77.2% (inactive)	84.6% (inactive) and 88.6% (inactive)	83% (inactive) and 95.1% (inactive)	73.9% (inactive) and 78.6% (inactive)	92.9% (inactive) and 94.7% (inactive)	94.5% (inactive) and 93.9% (inactive)
O=C(CN1CCOCC1)N1CCOCC1	110% (inactive) and 101% (inactive)	96.9% (inactive)	116% (inactive) and 101% (inactive)	105% (inactive) and 109% (inactive)	110% (inactive) and 105% (inactive)	104% (inactive) and 107% (inactive)	104% (inactive) and 105% (inactive)	110% (inactive) and 106% (inactive)
Nc1ccc2ccc(N)cc2c1	87.7% (inactive)	87.7% (inactive)	-33.6% (active)	87.5% (inactive)	63.5% (inactive)	82.6% (inactive)	100% (inactive)	67.1% (inactive)
